From PubChem
H9c2 protect = myocardial damage modulation in H9c2 cells; protection from H2O2 cell death, % at 20 µM; H9c2 cardiomyocytes, H2O2 injury protection, ATPLite, 2 h; hit rate 0.63% among 360,000;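 active = compounds giving at least 50% protection of heart cells from peroxide-induced death in the single-dose screen, raw or plate-pattern-corrected value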
MIN6 prolif = MIN6 beta-cell proliferation induction; MIN6 cells proliferation, ATPlite luminescence, 48 h; cells starved in 0.2% serum; 100% = growth in 10% serum; proliferation, % at 10 µM; hit rate 0.29% among 330,000; AID 2380;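 active = compounds whose signal lies at least 3.5 SD above the mean of all wells on their plate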
H9c2 TAG inh = inhibitors of triacylglycerol accumulation | H9c2 cells, Nile Red lipid (TAG) fluorescence; cells loaded with 200 µM oleic acid | inhibition, % at 12.5 µM | hit rate 0.66% among 230,000;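 active = pattern-corrected inhibition of lipid staining of at least 50% with the nuclear-stain viability signal not falling by more than 50%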
FAS TE block = blocks the thioesterase domain of human fatty acid synthase | P49327 | recombinant FAS-TE, OMFH fluorogenic substrate, fluorescence endpoint | inhibition, % at 15 µM | hit rate 0.67% among 360,000;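 active = compounds whose normalised, plate-corrected inhibition of enzyme fluorescence in the single-dose primary screen is 50% or more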
aDG glyco up = increases alpha dystroglycan glycosylation; Pro5-aDG cells, alpha-DG glycosylation AlphaScreen (IIH6); 0% Pro5, 100% B10-LARGE cell signal; hit rate 0.22% among 360,000; activation, % at 10 µM;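 active = activation of at least 8% versus controls, or a plate z-score of at least 8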;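 also: Pro5 are CHO cells carrying HIG-tagged alpha-DG that lacks glycosylation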
m-calpain inh = calpain II (pig) inhibition; purified calpain II, fluorogenic peptide substrate, 30 min; inhibition, % at 16 µM; hit rate 0.37% among 220,000;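 active = inhibition above about 50%, limit read from the data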
FAS-TE inh conf = confirmation of human fatty acid synthase thioesterase inhibitors; hit rate 45% among 2,300; shares compounds with FAS TE block; recombinant FAS-TE, OMFH fluorogenic substrate, fluorescence; inhibition, % at 15 µM;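 active = compounds inhibiting the enzyme by at least 50% at 15 µM in any one of the replicates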
Large screens that a line does not name were inactive (follow-up assays come after a bar, where shown); ! = not confirmed by another sample. A selection: hits, their analogues and other compounds. The true share with any hit is near 2.3%.

Cc1noc(C)c1NC(=O)N(C)C[C@H]1Oc2c(NC(=O)NC(C)C)cccc2C(=O)N([C@H](C)CO)C[C@@H]1C	none (no result: H9c2 TAG inh, m-calpain inh)
Cc1nc(C(F)(F)F)ccc1C(=O)N1CCC1(C)C(=O)NS(=O)(=O)c1cccc(F)c1 (centres undefined)	none (no result: MIN6 prolif, m-calpain inh)
Cc1ccc(N2C(=O)c3cccc4c(Oc5ccccc5[N+](=O)[O-])ccc(c34)C2=O)c(C)c1	FAS TE block 61 (no result: H9c2 TAG inh) | FAS-TE inh conf inactive
COc1ccc(S(=O)(=O)N2CCC(C(=O)NCc3ccncc3)CC2)cc1C	none (no result: H9c2 TAG inh, m-calpain inh)
Cc1ccc2c(c1)N(C(=O)CCC(=O)NCCCN1CCN(C)CC1)CCO2	none (no result: m-calpain inh)
CC1=C(C(=O)N(C(C)C)C(C)C)CC(CC(=O)NC2CC2)C(=O)N1Cc1ccccc1 (centres undefined)	none (no result: MIN6 prolif, H9c2 TAG inh, m-calpain inh)
O=C(COC(=O)c1cc([N+](=O)[O-])ccc1NCCO)c1ccccc1	FAS TE block 59 (no result: H9c2 TAG inh) | FAS-TE inh conf 68
COc1ccc(NS(=O)(=O)c2cccc(C(=O)NNC(=O)CNC(=O)c3ccccc3)c2)cc1	none (no result: m-calpain inh)
COC(=O)c1ccccc1NC(=S)N(Cc1ccc2c(c1)OCO2)Cc1cc2cccc(C)c2[nH]c1=O	FAS TE block 83 (no result: H9c2 TAG inh) | FAS-TE inh conf inactive
O=C(Nc1ccc(NC(=O)c2ccc([N+](=O)[O-])o2)cc1Cl)c1ccco1	none (no result: H9c2 TAG inh, m-calpain inh)
O=C(CN1C(=O)CSc2cc(S(=O)(=O)N3CCCCCC3)ccc21)NCCc1ccccc1	FAS TE block 50 (no result: H9c2 TAG inh) | FAS-TE inh conf inactive
C[C@H](CO)N1C[C@H](C)[C@H](CN(C)Cc2ccc(C(=O)O)cc2)OCc2ccccc2-c2c(n(C)c3ccccc23)C1=O	none (no result: MIN6 prolif, m-calpain inh)
CC(N)c1csc(Nc2ccc(S(C)(=O)=O)cc2)n1 (centres undefined)	none (no result: MIN6 prolif, m-calpain inh)
Cc1ccc(S(=O)(=O)N(C)C[C@H]2OCCCC[C@H](C)Oc3ccc(NC(=O)Nc4cccc5ccccc45)cc3C(=O)N([C@@H](C)CO)C[C@H]2C)cc1	FAS TE block 82 (no result: MIN6 prolif, m-calpain inh) | FAS-TE inh conf inactive
OC(c1ccc(Cl)c(Cl)c1)c1ncc(-c2ccc(C(F)(F)F)cc2)[nH]1 (centres undefined)	none (no result: MIN6 prolif, m-calpain inh)
O=C(OCc1cccc(C(F)(F)F)c1)c1cc([N+](=O)[O-])ccc1N1CCOCC1	FAS TE block 58 (no result: m-calpain inh) | FAS-TE inh conf 46
Cc1ccccc1Cn1cc(S(=O)(=O)c2ccc(C(C)C)cc2)c(=O)c2cc3c(cc21)OCO3	FAS TE block 62 (no result: m-calpain inh) | FAS-TE inh conf inactive
CC(C)C(=O)NNC(=O)c1csc(-c2cccs2)n1	none
C[C@@H]1CN([C@@H](C)CO)C(=O)c2cc(NC(=O)C3CCCCC3)ccc2O[C@@H](C)CCCCO[C@H]1CN(C)S(=O)(=O)c1ccc(Cl)cc1	FAS TE block 81 (no result: MIN6 prolif, m-calpain inh) | FAS-TE inh conf inactive
COc1ccc(F)cc1S(=O)(=O)N1CCC2(CC1)OCCN2S(=O)(=O)c1cccs1	none (no result: m-calpain inh)
O=C(O)COc1ccccc1C=NNc1ccc([N+](=O)[O-])cc1S(=O)(=O)Nc1ccc(Cl)cc1	FAS TE block 50 (no result: m-calpain inh) | FAS-TE inh conf 62
O=C(OCc1cccc(Cl)c1)c1cc([N+](=O)[O-])ccc1N1CCOCC1	FAS TE block 59 (no result: m-calpain inh) | FAS-TE inh conf inactive
COc1cccc(-c2cc(NC=O)c3ncc(-c4ccc(C(C)=O)cc4)n3c2)c1	none (no result: MIN6 prolif, m-calpain inh)
Cc1ccc(CN2C(=O)C(Cc3ccccc3)Nc3ncnc(N4CCN(c5ccccc5)CC4)c32)cc1 (centres undefined)	FAS TE block 62 (no result: m-calpain inh) | FAS-TE inh conf inactive
O=C(C[C@H]1C[C@H](C(=O)N2CCOCC2)[C@@]2(CCC3CCCC3)c3[nH]c4ccc(Cl)cc4c3CCN2C1=O)NCCN1CCOCC1	FAS TE block 85 (no result: MIN6 prolif, m-calpain inh) | FAS-TE inh conf 76
Cc1c(NC(=O)c2ccc(NS(=O)(=O)c3ccc(F)c(F)c3)cc2)c(=O)n(-c2ccccc2)n1C	none (no result: m-calpain inh)
CC(=O)N1CCN(S(=O)(=O)c2cccc(C(=O)OCc3ccc(C(C)(C)C)cc3)c2)CC1	FAS TE block 88 (no result: m-calpain inh) | FAS-TE inh conf 51
O=C(CSc1nc(-c2ccccc2)c(-c2ccccc2)o1)NC1CCS(=O)(=O)C1 (centres undefined)	none
COc1ccc(-c2csc3ncnc(N4CCN(S(=O)(=O)c5cccc(C(F)(F)F)c5)CC4)c23)cc1	FAS TE block 50 (no result: m-calpain inh) | FAS-TE inh conf inactive
CC(NC(=O)COC(=O)c1cc([N+](=O)[O-])ccc1N1CCOCC1)c1ccc(F)cc1 (centres undefined)	FAS TE block 82 (no result: m-calpain inh) | FAS-TE inh conf 84
CC[C@@]1(c2ccccc2OC)C(=O)N(C(=O)OC)N1C(=O)OC	none (no result: m-calpain inh)
